This note sets out measurements from PubChem BioAssay (NCATS).

Records with an inconclusive call do not appear. A number with no mark means an inactive call. The source made the active and inactive calls. Calls come from the whole dose curve; as a rule, active = well fitted curve in the direction sought with a large enough effect; inconclusive = small, poorly fitted or top-dose-only effect, or another doubt; inactive = no such curve, though single readings can be large; an effect the other way counts as inactive or inconclusive.
Potency is the fitted concentration of half-maximal effect.

The first assay is described as follows: Quantitative highthroughput screen to assess conditional lethalithy of SEM cells grown in RPMI1640 with unreated serum (RPMI+s) (AID 1963883).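 For viability: 100% = DMSO wells and 0% = empty wells without cells.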 Note: nearly all actives have a fitted effect of over 35% in size. The settings on record: SEM B-ALL cells, CellTiter-Glo viability, 48 h; series mostly up to 45.8 µM; viability: at the top concentration. The gist of the method: (§1)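 Each medium arm—HPLM with 10% dialyzed FBS, or RPMI1640 with 5 mM glucose and 10% untreated or dialyzed FBS—was screened against an 11-point, 3-fold compound titration for 48 h at 37 °C, with CellTiter-Glo luminescence as endpoint.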
For orientation: Cellular ATP, detected with luciferase, serves as a proxy for viable cell number.
`CC(C)N(CCCNC(=O)Nc1ccc(C(C)(C)C)cc1)C[C@H]1O[C@@H](n2cc(Br)c3c(N)ncnc32)[C@H](O)[C@H]1O`: the Potency is 20.9 µM (active). For orientation: viability means a read-out of living cells in per cent, often relative to untreated cells. For `COc1cc2c(cc1OC)[C@@H]1Cc3ccc(OC)c(OC)c3CN1CC2`, the “viability” value was 86%. As to `Nc1nc(F)nc2c1ncn2[C@@H]1O[C@H](COP(=O)(O)O)[C@@H](O)[C@H]1O`, the Potency is 8.33 µM (active). Same read-out and setting: as for `COc1cc(O)c2c(c1)C(=O)c1cc(C)cc(O)c1C2=O`, the figure is 4.07 µM (active). Still for that read-out and setting: as for `CO[C@@H](C(=O)N1Cc2[nH]nc(NC(=O)c3ccc(N4CCN(C)CC4)cc3)c2C1)c1ccccc1`, the figure is 0.0743 µM (active); as for `CCOc1ccccc1N=Nc1c(C)[nH]n(-c2nc(-c3ccccc3)cs2)c1=O`, 6.62 µM (active); as for `CNC(=O)c1c(F)cccc1Nc1nc(Nc2cc3c(cc2OC)CCN3C(=O)CN(C)C)nc2[nH]ccc12`, 0.469 µM (active). The same measure, in the same setting: for `COC(=O)C=CC(=O)OC` the value was 1.32 µM (active); for `CC(C)OC(=O)[C@H](C)N[P@](=O)(OC[C@H]1O[C@@H](n2ccc(=O)[nH]c2=O)[C@](C)(F)[C@H]1O)Oc1ccccc1`, 6.62 µM (active). For the compound `OC[C@H]1O[C@@H](Oc2cc(O)cc(C=Cc3ccc(O)cc3)c2)[C@H](O)[C@@H](O)[C@H]1O`, the “viability” value is 99.9%. Take `COc1cc(OC)c(C=CS(=O)(=O)Cc2ccc(OC)c(NCC(=O)O)c2)c(OC)c1`: the Potency was 0.209 µM (active). On the same count and under the same terms, as for `NC1=N[C@@]2(c3cc(NC(=O)c4ccc(F)cn4)ccc3F)COC[C@@H]2CS1`, the figure is 11.8 µM (active); as for `CC(C)NC[C@@H](C(=O)N1CCN(c2ncnc3c2[C@H](C)C[C@H]3O)CC1)c1ccc(Cl)cc1`, 0.296 µM (active); as for `COc1cc(CNC(=O)CCCCC=CC(C)C)ccc1O`, 0.526 µM (active). Take `CC(C)N(CC[C@H](c1ccccc1)c1cc(CO)ccc1O)C(C)C`: the “viability” value is 93.2%. Take `CCCCCN=C(N)NN=Cc1c[nH]c2ccc(OC)cc12`: the Potency is 11.8 µM (active). As for `CCOC1OC(=O)C[C@H]1NC(=O)[C@@H]1CCCN1C(=O)[C@@H](NC(=O)c1ccc(N)c(Cl)c1)C(C)(C)C` (stereo partly drawn), the “viability” value is 87.7%. For `Cc1[nH]c(C=C2C(=O)Nc3ccc(S(=O)(=O)N(C)c4cccc(Cl)c4)cc32)c(C)c1C(=O)N1CCN(C)CC1`, the Potency is 11.8 µM (active). On to `CCNC(=O)CCCC=CC[C@@H]1[C@H](C=CC(O)CCc2ccccc2)[C@@H](O)C[C@@H]1O` (stereo partly drawn), for which the “viability” value is 105%.

Another assay in a line: Quantitative highthroughput screen to assess conditional lethalithy of SEM cells grown in RPMI1640 with dialyzed fetal bovine serum (RPMI+ds) (AID 1963884).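 For viability: 100% = DMSO control wells and 0% = empty wells without cells.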 Note: nearly all actives have a fitted effect of over 35% in size. The settings on record: SEM B-ALL cells, RPMI+dialyzed FBS, CellTiter-Glo viability, 48 h; series mostly up to 45.8 µM; viability: at the top concentration. Summed up:
as §1
Consider `Oc1ccc(C=Cc2cc(O)cc(O)c2)cc1`, for which the Potency is 20.9 µM (active). For `COc1cc2c(cc1OC)[C@@H]1Cc3ccc(OC)c(OC)c3CN1CC2`, the “viability” value is 83.5%. Turning to `Nc1nc(F)nc2c1ncn2[C@@H]1O[C@H](COP(=O)(O)O)[C@@H](O)[C@H]1O`, the Potency is 1.87 µM (active).

Regarding `COc1cc(O)c2c(c1)C(=O)c1cc(C)cc(O)c1C2=O`, the Potency is 5.12 µM (active). Still for that read-out and setting: as for `CO[C@@H](C(=O)N1Cc2[nH]nc(NC(=O)c3ccc(N4CCN(C)CC4)cc3)c2C1)c1ccccc1`, the figure is 0.0833 µM (active). On the same count and under the same terms, as for `COc1ccc2c3n(c(=NC(=O)c4cccnc4)nc2c1OC)CCN3`, the figure is 9.35 µM (active); as for `CCOc1ccccc1N=Nc1c(C)[nH]n(-c2nc(-c3ccccc3)cs2)c1=O`, 7.43 µM (active). Take `Clc1ccc(C(Cn2ccnc2)OCc2ccc(Sc3ccccc3)cc2)c(Cl)c1` (stereo not drawn): the “viability” value was 68.8%. Regarding `CNC(=O)c1c(F)cccc1Nc1nc(Nc2cc3c(cc2OC)CCN3C(=O)CN(C)C)nc2[nH]ccc12`, the Potency is 0.296 µM (active). Still for that read-out and setting: as for `CO[C@@H]1[C@@H](O)[C@H](O)[C@@H](n2c3c(Cl)cccc3c3c4c(c5c6cccc(Cl)c6[nH]c5c32)C(=O)NC4=O)O[C@@H]1CO`, the figure is 0.469 µM (active). On the same count and under the same terms, as for `CC(C)OC(=O)[C@H](C)N[P@](=O)(OC[C@H]1O[C@@H](n2ccc(=O)[nH]c2=O)[C@](C)(F)[C@H]1O)Oc1ccccc1`, the figure is 8.33 µM (active). Turning to `OC[C@H]1O[C@@H](Oc2cc(O)cc(C=Cc3ccc(O)cc3)c2)[C@H](O)[C@@H](O)[C@H]1O`, the “viability” value is 108%. Consider `COc1cc(OC)c(C=CS(=O)(=O)Cc2ccc(OC)c(NCC(=O)O)c2)c(OC)c1`, for which the Potency is 0.118 µM (active).

Turning to `NC1=N[C@@]2(c3cc(NC(=O)c4ccc(F)cn4)ccc3F)COC[C@@H]2CS1`, the “viability” value was 92.2%. For the compound `CC(C)NC[C@@H](C(=O)N1CCN(c2ncnc3c2[C@H](C)C[C@H]3O)CC1)c1ccc(Cl)cc1`, the Potency was 0.296 µM (active).

Regarding `CC(C)N(CC[C@H](c1ccccc1)c1cc(CO)ccc1O)C(C)C`, the “viability” value is 96.1%. The same measure, in the same setting: as for `CCOC1OC(=O)C[C@H]1NC(=O)[C@@H]1CCCN1C(=O)[C@@H](NC(=O)c1ccc(N)c(Cl)c1)C(C)(C)C` (stereo partly drawn), the figure is 90.2%; as for `CCNC(=O)CCCC=CC[C@@H]1[C@H](C=CC(O)CCc2ccccc2)[C@@H](O)C[C@@H]1O` (stereo partly drawn), 89.6%.

Another assay is described as follows: Cellular viability qHTS for adrenocortical cancer (ACC) cell line SW-13 (AID 1963989).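 For activity (max response): cells grown in serum-free medium with ITS supplement; % is set by controls: 0 for no effect and ±100 for the full control effect.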 Note: nearly all actives have a fitted effect of over 65% in size. The settings on record: SW-13 ACC cells viability, CellTiter-Glo, 48 h; activity (max response): stronger effect = lower value. Summed up:
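IC50 and maximal-response values come from four-parameter logistic fits of titration data. SW-13 cells in serum-free medium received compounds (up to 46 uM final) for 48 h before CellTiter-Glo luminescence.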
(In general: Quantitative high-throughput screening tests each substance at several concentrations.)
For the compound `CC1=C(C(=O)Nc2cc3cn[nH]c3cc2F)C(c2ccc(C(F)(F)F)cc2)CC(=O)N1` (stereo not drawn), the activity (max response) was 5.03%. Same read-out and setting: for `COc1ccc2c3n(c(=NC(=O)c4cccnc4)nc2c1OC)CCN3` the value was 2.77%; for `CCOc1ccccc1N=Nc1c(C)[nH]n(-c2nc(-c3ccccc3)cs2)c1=O`, -16.4%. On to `Clc1ccc(C(Cn2ccnc2)OCc2ccc(Sc3ccccc3)cc2)c(Cl)c1` (stereo not drawn), for which the Potency was 31.6 µM (active). Regarding `Clc1ccc2ncc(-c3cccc(NC4CNC4)n3)n2c1`, the activity (max response) is 12.3%. Still for that read-out and setting: for `COc1nccc(-c2c(-c3ccc(F)cc3)ncn2C2CCNCC2)n1` the value was -17.6%.
